KB-3-1 cytotox: qHTS assay for MDR1-selective chemotherapeutics: Primary screen using the parental adenocarcinoma cell KB-3-1 | KB-3-1 viability, CellTiter-Glo ATP luminescence, 72 h | Potency, µM (doses to about 46.1 µM), actives largely listed as cytotoxic | 1.4% of 400,000 active | AID 1347075, 2019; note: % is set by controls: 0 for no effect and ±100 for the full control effect; nearly all actives have a fitted effect of over 60% in size
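Multi-concentration cytotoxicity screen in KB-3-1 cells grown in DMEM lacking phenol red with 10% FBS. After 72 h at 37 °C with compound, ATP-dependent luminescence was recorded.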
KB-V1 cytotox: qHTS assay for MDR1-selective chemotherapeutics: Primary screen using the drug-selected MDR subline cells KB-V1; 3.4% of 400,000 active; Potency, µM (series often up to 46.1 µM), most hits filed as cytotoxic; KB-V1 MDR cells viability, CellTiter-Glo, 72 h; AID 1347076, 2019; note: % is set by controls: 0 for no effect and ±100 for the full control effect; nearly all actives have a fitted effect of over 60% in size
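qHTS viability screen in drug-selected KB-V1 MDR cells: 72 h compound treatment at 37 degrees C, ATP luminescence end point.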
HT1080 IDH1KD tx: qHTS for induction of synthetic lethality in tumor cells producing 2HG: qHTS for the HT-1080-IDH1KD cell line; HT-1080 IDH1 knockdown viability, ATP luminescence, 48 h; Potency, µM (series often up to 46.1 µM), without a hit: at the top dose activity, negative = toxicity, most hits filed as cytotoxic; 2% of 360,000 active; AID 686971, 2013;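 note: 0% = DMSO wells and -100% = cell-free medium wells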
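Viability of IDH1-knockdown HT-1080 fibrosarcoma cells was assessed by CellTiter-Glo after 48 h at 37 °C with titrated compound; concentration-effect curves were classified by fit quality and response size.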
MCF10A rereplic: A quantitative high throughput screen for small molecules that induce DNA re-replication in MCF 10a normal breast cells; MCF 10A DNA re-replication, Hoechst nuclear intensity, 48 h; Potency, µM (top dose mostly 46.1 µM), inactives show top-dose activity, positive = re-replication, usual class: activators; 2.9% of 350,000 active; AID 624296, 2012; note: % of control where 0% means no effect; nearly all actives have a fitted effect of over 50% in size
HT1080NT lethal: qHTS for induction of synthetic lethality in tumor cells producing 2HG: qHTS for the HT-1080-NT fibrosarcoma cell line | HT-1080-NT fibrosarcoma viability, CellTiter-Glo ATP luminescence, 48 h | Potency, µM (series often up to 46.1 µM), without a hit: at the highest dose activity, negative = less viability, most hits filed as cytotoxic | 1.6% of 360,000 active;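 note: NT is the 2HG producing partner of a matched IDH1 knockdown line; 0% = DMSO-treated cells and -100% = media-only wells without cells; nearly all actives have a fitted effect of over 55% in size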
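750 cells/well, RPMI + 5% FBS; 2 h settle, compound pin-transfer, 48 h at 37 degrees C. CellTiter-Glo 10 min RT, luminescence. Normalized to DMSO and media-only wells.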
SW480 rerep: A quantitative high throughput screen for small molecules that induce DNA re-replication in SW480 colon adenocarcinoma cells | SW480 DNA re-replication, Hoechst DNA content imaging, 48 h | Potency, µM (top dose mostly 46.1 µM), inactives show top-dose re-replication activation, usual class: activators | 1.8% of 340,000 active; note: % of control where 0% means no effect; nearly all actives have a fitted effect of over 55% in size
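Per well, 250 cells were exposed to pinned compound for 48 hr. Nuclear DNA was visualised with Hoechst (40 min, 37 C) and total object intensity recorded by fluorescence scanning.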
Active calls of the source: *; i = inactive; ? = inconclusive; nt = no result given; [ ] = dose if it differs, or a comment. In the library only some 8% were active in any assay of this set; here they are far more common. Calls come from the whole dose curve; as a rule, active = well fitted curve in the direction sought with a large enough effect; inconclusive = small, poorly fitted or top-dose-only effect, or another doubt; inactive = no such curve, though single readings can be large; an effect the other way counts as inactive or inconclusive. Potency is the fitted concentration of half-maximal effect.

SMILES	KB-3-1 cytotox	KB-V1 cytotox	HT1080 IDH1KD tx	MCF10A rereplic	HT1080NT lethal	SW480 rerep
Cc1cccc(NC(=O)CSc2nc3ccccc3nc2N2CCCCC2)c1C	i	i	nt	nt	nt	nt
Cc1ccc(Cn2ccnc2SCC(=O)Nc2nnc(C)s2)cc1	i	i	nt	nt	nt	nt
Clc1ccc(SCc2cc(N3CCOCC3)nc(-c3ccccn3)n2)cc1	?	?	-17%	?	-6%	8.2µM*
COc1ccc(C(=O)CC2(O)C(=O)N(Cc3ccccc3Cl)c3ccccc32)cc1 (stereo not drawn)	?	18µM*	nt	nt	nt	nt
Cc1cc(C(=O)Cn2nc(C(=O)O)c3ccccc3c2=O)c(C)n1-c1ccccc1	i	16µM*	-7%	0%	5%	2%
COCCCn1c(SCc2cccc(Cl)c2)nc2c(sc3ccccc32)c1=O	i	i	nt	nt	nt	nt
COc1ccc(-c2csc(NC(=O)c3ccc(OCC(=O)N4CCOCC4)c(OC)c3)n2)cc1OC	?	?	-15%	?	-9%	-2%
COc1ccc(-c2sc3ccccc3c2-c2ccc(OCCN3CCCCC3)cc2)cc1	?	?	-20%	?	-16%	?
Cc1nn(Cc2ccccc2)c(C)c1NC(=O)CSc1nc2sc3c(c2c(=O)n1C)CCC3	9.2µM*	?	-9%	1%	0%	-7%
NC(Cc1ccc(C(F)(F)F)cc1)c1csc(NC(=O)Nc2ccccc2Cc2ccccc2)n1 (stereo not drawn)	?	?	23µM*	nt	8.2µM*	nt
CC(=O)Nc1ccc(NC(=O)C(C)OC(=O)c2ccc(S(=O)(=O)N3CCCCC3)cc2)cc1 (stereo not drawn)	i	i	?	?	23µM*	?
O=C(Nc1ccc(Cl)cc1Cl)c1cnn2c1NC(=C1CC1)C=C2C(F)F	?	i	nt	nt	nt	nt
COc1ccc(-c2oc3ccccc3c(=O)c2OC(=O)c2ccc(C)cc2)cc1	?	12µM*	16%	14%	20%	11%
CN(Cc1ccccc1)S(=O)(=O)c1ccc(NC(=O)C2CCCCC2C(=O)O)cc1 (stereo not drawn)	i	21µM*	0%	14%	-4%	-9%
Cc1ccc(S(=O)(=O)N(C)CCCN(C)c2nc(-c3cccs3)nc3ccccc23)cc1	nt	nt	-3%	nt	0%	nt
COc1ccccc1NC(=O)CN1CCN(CC(=O)Nc2ccc(OCc3ccccc3)cc2)CC1	i	?	?	5%	?	14%
CCN(C1CCCCC1)S(=O)(=O)c1ccc(S(=O)(=O)N(CC(=O)Nc2ccccc2)C2CC2)cc1	i	6.5µM*	-10%	11%	-2%	1%
Nc1c(C(=O)c2ccc(Cl)cc2)sc2c1c(=O)[nH]c(=O)n2-c1ccccc1	i	i	-8%	?	-1%	-4%
O=C(CSc1nc(C2CCCCC2)n(-c2ccccc2)n1)NCCN1C(=O)CSC1=O	i	i	-3%	2%	3%	-9%
CC1CN(c2nc3ccccc3cc2-c2ccccc2)CC(C)O1 (stereo not drawn)	i	i	-13%	21µM*	-21%	-1%
O=C(NC1CCCC1)c1cnn2c(C(F)(F)F)cc(-c3ccc4c(c3)OCO4)nc12	i	?	10%	11%	4%	1%
Cc1ccc(Cl)cc1NC(=O)CN(C)S(=O)(=O)c1ccc2c(c1)n(C)c(=O)c(=O)n2C	i	i	nt	nt	nt	nt
O=C(N/N=C\c1c(O)ccc2ccccc12)c1cncc(Br)c1	2.9µM*	?	1µM*	15µM*	?	?
Cc1ccnc2c(Cl)c(Cl)ccc12	i	i	nt	nt	nt	nt
N#Cc1cc2sc3nnc(-c4ccncc4)n3c2cc1C#N	6.5µM*	2.1µM*	?	29%	?	-33%[9.22 µM]
SMILES	KB-3-1 cytotox	KB-V1 cytotox	HT1080 IDH1KD tx	MCF10A rereplic	HT1080NT lethal	SW480 rerep
Cc1noc(C)c1NC(=O)N(C)C[C@H]1Oc2c(NS(=O)(=O)c3cn(C)cn3)cccc2C(=O)N([C@H](C)CO)C[C@@H]1C	i	i	-5%	5%	21%	-6%
Cc1nc(Nc2ccccc2O)c2oc3ccccc3c2n1	i	i	0%	0%	4%	0%
CCCOc1ccc(CC2C(=O)Nc3ccc(Br)cc32)cc1 (stereo not drawn)	i	i	nt	nt	nt	nt
O=C(CCNC(=O)c1ccc(Cl)cc1)Nc1ccccc1N1CCCCC1	i	i	12%	0%	11%	0%
Fc1cccc(NCc2cccn2-c2nnc(N3CCOCC3)s2)c1	i	i	nt	nt	nt	nt
Cc1ccc(S(=O)(=O)N2CCN(C(=O)COc3ccc(Br)cc3)CC2)cc1	i	16µM*	-11%	2%	-8%	-1%
CC1(C)Cc2c(sc(NC(=O)COc3cccc4ccccc34)c2C#N)C(C)(C)N1	?	i	15µM*	16µM*	9.2µM*	?
CCn1ccc2cc(S(=O)(=O)N3CCC(C(=O)NCc4cccc(C)c4)CC3)ccc21	i	i	nt	nt	nt	nt
O=[N+]([O-])c1ccc(N/N=C/c2c[nH]c3ccccc23)c(S(=O)(=O)Nc2ccc(Cl)cc2)c1	?	?	-23%	?	-2%	21µM*
CC(=O)C1(C)CCC2C3C=C(C)C4=CC(=O)CCC4(C)C3CCC21C (stereo not drawn)	?	4.6µM*	7%	16µM*	0%	0%
CC(=O)N1CCN(c2ccc(NC(=O)c3ccc(Br)o3)cc2Cl)CC1	i	i	-1%	2%	4%	16%
COc1ccc(-c2cnnc(N/N=C/c3ccc(-c4ccc([N+](=O)[O-])cc4)o3)n2)cc1	4.6µM*	18µM*	?	1µM*	-27%	?
COc1ccc(C(=O)NCCn2cc(SCC(N)=O)c3ccccc32)cc1	i	i	4%	1%	23%	-5%
CC1CN(c2nc3ccccc3nc2SCC(=O)Nc2cccc(C(F)(F)F)c2)CC(C)O1 (stereo not drawn)	23µM*	i	-17%	?	?	6%
CCOc1ccc2c(c1)[N+](C)(C)C(C)(C)C=C2C	8.2µM*	i	-6%	14%	-14%	-1%
O=C(NC1CC1)c1ccc(S(=O)(=O)NC2CCCCCC2)cc1	i	16µM*	-28%	29%	-3%	-3%
Brc1ccc(-c2c[n+]3c(n2-c2ccccc2)SCC3)cc1	?	i	?	?	-18%	-14%
Cc1csc(NC(=O)c2cc3c(C)nn(Cc4ccccc4Cl)c3s2)n1	i	i	?	10µM*	?	?
CN(C)CCCNc1nc2cc(-c3ccc(F)cc3)sc2c(=O)n1C	i	i	16µM*	nt	?	nt

Screens (PubChem)
